Measurements published in the supplement of paper PMC10849652.
The full data set covers some 8,800 targets. This sample favours those with a hit. About 0.5% of all pairs of compound and target were hits. Unmarked numbers belong to inactive results.

How the values were obtained:
Experiment in all cases: log2 fold change, soluble protein after heating vs DMSO (PISA); higher = thermal stabilisation; K562 lysate, 10 uM; active = over 0.2 and 3.5 SD of the protein, either way, in both replicates (recomputed)
[1] = compound: C1=CC=C(C=C1)[C@H](COC2=CC3=C(C=C2)NC(=O)N3)NC(=O)C4=CC=CN(C4=O)CC5=CC(=C(C=C5)F)F
Procedure, shortened: (§1)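 A 30 min treatment with 10 μM compound was applied to crude K562 extract at 1 mg/mL protein in PBS pH 7.4 with 1 mM MgCl2. Heating for 3 min spanned 48°C-58°C, after which aliquots were pooled, adjusted to 0.5% NP-40 at 4°C and spun at 21,000xg for 90 min. TMTpro 16plex LC-MS/MS of the supernatant, with channel sums equalised, gave values recorded as log-two fold change in thermal stability against solvent controls, from duplicates.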

[2] = compound: CC1=C(SC2=C1C(=N[C@H](C3=NN=C(N32)C)CC(=O)N)C4=CC=C(C=C4)Cl)C
Procedure, shortened: as §1

[3] = compound: CC1=C2C(=CC=C1)N=C(N(C2=O)C3=CC=CC=C3C)CN4C=NC5=C(N=CN=C54)N
Procedure, shortened: as §1

[4] = compound: Cc1sc2c(c1C)C(c1ccc(Cl)cc1)=N[C@@H](CC(=O)OC(C)(C)C)c1nnc(C)n1-2
Procedure, shortened: as §1

[5] = compound: c1ccc([C@@H]2C[C@H]2NC2CCNCC2)cc1
Procedure, shortened: as §1

Chain of UniProt Q9UBD5 (Q9UBD5 whole entry, looked up): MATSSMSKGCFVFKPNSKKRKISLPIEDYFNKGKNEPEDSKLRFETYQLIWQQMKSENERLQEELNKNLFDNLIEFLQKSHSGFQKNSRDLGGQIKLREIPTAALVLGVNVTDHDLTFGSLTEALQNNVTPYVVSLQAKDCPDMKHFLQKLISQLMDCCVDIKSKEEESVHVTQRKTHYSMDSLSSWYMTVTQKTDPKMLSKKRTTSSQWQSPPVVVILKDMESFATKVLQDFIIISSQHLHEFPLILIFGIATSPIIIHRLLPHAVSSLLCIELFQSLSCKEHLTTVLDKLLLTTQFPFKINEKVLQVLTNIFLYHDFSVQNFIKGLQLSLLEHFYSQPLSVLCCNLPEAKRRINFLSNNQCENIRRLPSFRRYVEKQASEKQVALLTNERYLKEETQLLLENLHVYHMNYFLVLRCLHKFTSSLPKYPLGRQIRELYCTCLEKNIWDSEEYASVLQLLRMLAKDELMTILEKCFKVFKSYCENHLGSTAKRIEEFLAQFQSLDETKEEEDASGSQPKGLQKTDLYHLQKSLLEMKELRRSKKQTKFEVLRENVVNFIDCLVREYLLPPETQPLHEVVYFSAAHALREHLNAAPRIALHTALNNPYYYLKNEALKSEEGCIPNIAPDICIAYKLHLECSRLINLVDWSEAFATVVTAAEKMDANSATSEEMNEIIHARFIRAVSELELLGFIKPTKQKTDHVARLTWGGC
Chain of UniProt Q969R2 (Q969R2 whole entry, looked up): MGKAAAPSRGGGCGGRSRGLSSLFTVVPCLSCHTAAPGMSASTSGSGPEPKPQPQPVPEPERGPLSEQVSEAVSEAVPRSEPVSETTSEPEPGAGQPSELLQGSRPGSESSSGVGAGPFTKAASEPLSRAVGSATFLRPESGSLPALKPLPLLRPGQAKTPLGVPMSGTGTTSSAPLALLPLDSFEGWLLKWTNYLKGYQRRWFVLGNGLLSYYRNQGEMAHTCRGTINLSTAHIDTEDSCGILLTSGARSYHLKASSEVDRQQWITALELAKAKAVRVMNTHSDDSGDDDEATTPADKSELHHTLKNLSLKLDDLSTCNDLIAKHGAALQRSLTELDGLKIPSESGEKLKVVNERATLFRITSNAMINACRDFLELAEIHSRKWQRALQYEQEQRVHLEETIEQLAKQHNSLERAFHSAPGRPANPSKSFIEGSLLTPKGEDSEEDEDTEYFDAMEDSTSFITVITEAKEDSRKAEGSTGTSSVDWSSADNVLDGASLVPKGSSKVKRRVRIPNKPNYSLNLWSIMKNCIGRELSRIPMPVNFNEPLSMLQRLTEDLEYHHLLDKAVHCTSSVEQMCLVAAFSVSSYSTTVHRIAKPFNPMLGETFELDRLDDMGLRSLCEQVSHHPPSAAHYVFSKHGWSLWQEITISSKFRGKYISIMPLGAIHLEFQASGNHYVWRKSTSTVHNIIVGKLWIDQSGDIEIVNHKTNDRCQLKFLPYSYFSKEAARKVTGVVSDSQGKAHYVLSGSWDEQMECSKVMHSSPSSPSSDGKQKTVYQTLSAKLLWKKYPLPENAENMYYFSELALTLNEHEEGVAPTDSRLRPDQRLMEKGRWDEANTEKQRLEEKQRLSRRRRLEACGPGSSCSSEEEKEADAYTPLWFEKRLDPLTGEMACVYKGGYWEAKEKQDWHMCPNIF
Chain of UniProt Q9NTK5 (Q9NTK5 whole entry, looked up): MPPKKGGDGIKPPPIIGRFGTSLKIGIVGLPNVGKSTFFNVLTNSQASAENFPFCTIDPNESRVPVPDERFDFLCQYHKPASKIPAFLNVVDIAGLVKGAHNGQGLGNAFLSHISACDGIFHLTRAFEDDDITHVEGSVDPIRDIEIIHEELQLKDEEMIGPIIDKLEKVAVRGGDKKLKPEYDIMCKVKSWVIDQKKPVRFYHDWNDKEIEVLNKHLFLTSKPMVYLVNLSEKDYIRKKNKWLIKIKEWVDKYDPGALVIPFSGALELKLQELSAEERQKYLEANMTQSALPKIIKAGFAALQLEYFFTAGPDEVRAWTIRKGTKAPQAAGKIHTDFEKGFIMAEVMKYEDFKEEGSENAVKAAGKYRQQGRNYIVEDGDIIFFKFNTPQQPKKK
Chain of UniProt O60829 (O60829 whole entry, looked up): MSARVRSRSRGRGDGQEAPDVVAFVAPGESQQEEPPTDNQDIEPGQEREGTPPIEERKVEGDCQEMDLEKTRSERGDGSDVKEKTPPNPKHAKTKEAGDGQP
Chain of UniProt P48552 (P48552 whole entry, looked up): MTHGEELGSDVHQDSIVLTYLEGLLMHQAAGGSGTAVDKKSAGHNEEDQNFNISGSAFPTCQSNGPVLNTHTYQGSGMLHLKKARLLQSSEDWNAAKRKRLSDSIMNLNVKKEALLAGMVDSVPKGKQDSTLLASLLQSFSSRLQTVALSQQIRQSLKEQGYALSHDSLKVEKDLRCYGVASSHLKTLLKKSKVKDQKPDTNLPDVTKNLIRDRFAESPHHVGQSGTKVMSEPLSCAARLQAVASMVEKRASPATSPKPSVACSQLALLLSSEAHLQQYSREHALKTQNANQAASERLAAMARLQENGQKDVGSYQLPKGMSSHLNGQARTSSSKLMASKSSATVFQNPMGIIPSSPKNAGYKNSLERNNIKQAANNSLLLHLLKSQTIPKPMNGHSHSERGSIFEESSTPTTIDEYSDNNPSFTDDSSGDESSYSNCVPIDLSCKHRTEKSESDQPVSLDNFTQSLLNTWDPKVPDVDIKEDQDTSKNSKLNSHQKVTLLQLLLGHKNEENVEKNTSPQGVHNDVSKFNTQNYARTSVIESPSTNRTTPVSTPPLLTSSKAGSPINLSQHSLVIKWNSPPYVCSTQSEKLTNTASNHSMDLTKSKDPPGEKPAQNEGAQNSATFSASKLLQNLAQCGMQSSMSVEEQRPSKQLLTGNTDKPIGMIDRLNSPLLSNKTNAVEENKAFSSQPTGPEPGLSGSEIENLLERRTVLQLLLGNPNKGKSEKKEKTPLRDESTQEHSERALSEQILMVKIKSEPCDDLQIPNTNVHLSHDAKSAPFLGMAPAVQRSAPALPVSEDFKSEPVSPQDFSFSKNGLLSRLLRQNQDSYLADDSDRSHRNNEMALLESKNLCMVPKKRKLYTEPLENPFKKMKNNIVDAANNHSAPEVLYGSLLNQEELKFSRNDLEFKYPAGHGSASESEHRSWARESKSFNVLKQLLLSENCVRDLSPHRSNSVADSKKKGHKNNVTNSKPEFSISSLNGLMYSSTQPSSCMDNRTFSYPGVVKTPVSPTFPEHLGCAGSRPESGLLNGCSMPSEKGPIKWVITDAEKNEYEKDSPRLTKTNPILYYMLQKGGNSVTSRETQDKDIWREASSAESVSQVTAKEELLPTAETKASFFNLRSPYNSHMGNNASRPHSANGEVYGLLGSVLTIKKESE
Chain of UniProt P24468 (P24468 whole entry, looked up): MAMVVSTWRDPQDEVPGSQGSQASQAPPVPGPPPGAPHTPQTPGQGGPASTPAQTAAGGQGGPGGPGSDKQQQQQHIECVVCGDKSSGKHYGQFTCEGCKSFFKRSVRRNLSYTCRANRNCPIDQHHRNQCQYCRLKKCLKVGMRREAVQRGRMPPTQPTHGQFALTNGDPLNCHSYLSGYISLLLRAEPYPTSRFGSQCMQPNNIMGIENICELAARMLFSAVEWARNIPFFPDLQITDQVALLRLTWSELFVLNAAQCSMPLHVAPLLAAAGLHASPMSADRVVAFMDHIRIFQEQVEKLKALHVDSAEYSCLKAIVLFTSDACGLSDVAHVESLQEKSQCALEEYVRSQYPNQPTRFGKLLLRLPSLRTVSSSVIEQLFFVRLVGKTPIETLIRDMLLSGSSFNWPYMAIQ
Chain of UniProt Q9BXW6 (Q9BXW6 whole entry, looked up): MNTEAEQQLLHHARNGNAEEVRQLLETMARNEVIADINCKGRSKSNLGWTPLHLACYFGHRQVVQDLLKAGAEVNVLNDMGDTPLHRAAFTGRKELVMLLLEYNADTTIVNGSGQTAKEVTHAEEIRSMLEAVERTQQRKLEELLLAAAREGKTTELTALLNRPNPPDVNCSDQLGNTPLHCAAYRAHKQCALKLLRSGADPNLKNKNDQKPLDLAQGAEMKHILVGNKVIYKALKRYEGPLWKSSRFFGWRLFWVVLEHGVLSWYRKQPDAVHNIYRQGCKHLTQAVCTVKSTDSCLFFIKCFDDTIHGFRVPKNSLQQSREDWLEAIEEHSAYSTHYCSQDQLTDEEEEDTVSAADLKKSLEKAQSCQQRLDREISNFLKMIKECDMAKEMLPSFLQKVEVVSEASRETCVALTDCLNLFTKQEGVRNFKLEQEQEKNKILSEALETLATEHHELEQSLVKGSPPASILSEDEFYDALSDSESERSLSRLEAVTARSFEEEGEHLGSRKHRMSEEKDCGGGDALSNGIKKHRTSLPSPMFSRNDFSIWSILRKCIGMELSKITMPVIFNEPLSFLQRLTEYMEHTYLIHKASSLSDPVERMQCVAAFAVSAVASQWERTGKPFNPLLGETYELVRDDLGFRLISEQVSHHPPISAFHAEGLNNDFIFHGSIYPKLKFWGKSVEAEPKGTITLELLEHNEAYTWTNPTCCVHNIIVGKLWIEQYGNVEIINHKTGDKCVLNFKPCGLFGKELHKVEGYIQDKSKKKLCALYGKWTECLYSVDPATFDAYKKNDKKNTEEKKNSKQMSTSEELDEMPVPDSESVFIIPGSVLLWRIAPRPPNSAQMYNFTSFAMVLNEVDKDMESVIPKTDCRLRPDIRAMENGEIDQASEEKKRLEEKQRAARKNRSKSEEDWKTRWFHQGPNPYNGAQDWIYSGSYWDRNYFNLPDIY
Chain of UniProt Q9UFN0 (Q9UFN0 whole entry, looked up): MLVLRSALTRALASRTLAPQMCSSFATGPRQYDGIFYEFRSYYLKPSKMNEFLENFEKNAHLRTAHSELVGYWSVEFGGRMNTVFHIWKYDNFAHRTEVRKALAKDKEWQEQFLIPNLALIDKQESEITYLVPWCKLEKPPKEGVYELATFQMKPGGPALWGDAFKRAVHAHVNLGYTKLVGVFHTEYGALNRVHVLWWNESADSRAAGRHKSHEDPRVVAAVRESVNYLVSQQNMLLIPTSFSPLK
Chain of UniProt Q5JRK9 (Q5JRK9 whole entry, looked up): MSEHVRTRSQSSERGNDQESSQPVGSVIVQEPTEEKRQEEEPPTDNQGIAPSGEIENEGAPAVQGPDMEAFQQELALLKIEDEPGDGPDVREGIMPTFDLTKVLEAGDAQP

| Target | log2 fold change [1] | log2 fold change [2] | log2 fold change [3] | log2 fold change [4] | log2 fold change [5] |
| --- | --- | --- | --- | --- | --- |
| NFAT5 isoform 5 (UniProt O94916) | 0.12 | -0.028 | 0.009 | -0.02 | -0.007 |
| PAK1 (UniProt Q13153) | 0.029 | -0.009 | -0.011 | 0.015 | -0.126 |
| NQO1 (UniProt P15559) | 0.433 (active) | 0.025 | 0.223 | -0.008 | -0.016 |
| NUMBL (UniProt Q9Y6R0) | -0.047 | 0.038 | 0.039 | -0.096 | -0.012 |
| NFKBIE (UniProt O00221) | -0.014 | -0.068 | 0.033 | 0.081 | -0.087 |
| PBK (UniProt Q96KB5) | -0.002 | 0.006 | 0.006 | 0.023 | 0.029 |
| NF1 (UniProt P21359) | -0.03 | -0.01 | 0.03 | -0.009 | 0.016 |
| OSBPL3 isoform 2 (UniProt Q9H4L5) | -0.02 | -0.018 | 0.043 | -0.017 | 0.004 |
| NUDT4 isoform 2 (UniProt Q9NZJ9) | 0.009 | -0.011 | 0.01 | 0.067 | -0.026 |
| NIFK (UniProt Q9BYG3) | 0.065 | 0.07 | 0.015 | 0.056 | 0.047 |
| NIPSNAP3A (UniProt Q9UFN0) | 0.083 | -0.037 | -0.013 | -0.036 | 0.322 (active) |
| NTPCR (UniProt Q9BSD7) | -0.015 | 0.067 | -0.015 | 0.034 | 0.029 |
| NUP160 (UniProt Q12769) | -0.021 | -0.027 | 0.012 | -0.04 | 0.01 |
| PAXBP1 (UniProt Q9Y5B6) | -0.004 | -0.026 | 0.026 | 0.057 | 0.001 |
| PARG (UniProt Q86W56) | -0.011 | -0.006 | -0.005 | -0.004 | 0.091 |
| ORC5 (UniProt O43913) | -0.037 | -0.022 | 0.029 | 0.003 | 0.021 |
| OLA1 (UniProt Q9NTK5) | -0.001 | 0.04 | 0 | 0.011 | 0.022 |
| MXRA7 (UniProt P84157) | – | – | -0.05 | -0.106 | -0.062 |
| NUDT6 (UniProt P53370) | – | – | -0.222 | 0.009 | – |
| NRIP1 (UniProt P48552) | 0.058 | 0.112 | – | -0.071 | -0.069 |
| PARD3B (UniProt Q8TEW8) | – | – | – | 0.138 | -0.085 |
| P2RY1 (UniProt P47900) | -0.153 | 0.163 | – | -0.047 | -0.022 |
| OSBPL1A (UniProt Q9BXW6) | -0.089 | 0.007 | – | -0.144 | -0.084 |
| NUP188 (UniProt Q5SRE5) | -0.044 | -0.009 | 0 | -0.001 | 0.016 |
| NFKBIB (UniProt Q15653) | 0.068 | 0 | 0.014 | 0.055 | -0.185 |
| PAGE2B (UniProt Q5JRK9) | – | – | -0.031 | -0.072 | 0.182 |

| Target | log2 fold change [1] | log2 fold change [2] | log2 fold change [3] | log2 fold change [4] | log2 fold change [5] |
| --- | --- | --- | --- | --- | --- |
| NR2F2 (UniProt P24468) | -0.082 | -0.117 | – | -0.008 | 0.082 |
| MYBL2 (UniProt P10244) | – | – | -0.01 | 0.047 | 0.326 (active) |
| NAA38 isoform 2 (UniProt Q9BRA0) | -0.002 | 0.02 | 0.063 | -0.005 | -0.344 (active) |
| PAGE4 (UniProt O60829) | 0.024 | -0.11 | – | -0.143 | 0.118 |
| PAPOLG (UniProt Q9BWT3) | – | – | 0.064 | 0.074 | -0.107 |
| NNT (UniProt Q13423) | -0.005 | 0.052 | 0 | 0.015 | 0.034 |
| NOCT (UniProt Q9UK39) | – | – | – | 0.021 | – |
| OSBP2 (UniProt Q969R2) | 0.021 | 0.046 | 0.019 | -0.095 | -0.439 |
| NPLOC4 (UniProt I3L3I1) | -0.041 | 0.2 | – | -0.101 | – |
| NSUN7 (UniProt Q8NE18) | -0.144 | -0.046 | 0.06 | – | -0.081 |
| NUP133 (UniProt Q8WUM0) | 0.05 | 0.046 | 0.014 | 0.025 | -0.052 |
| NUMB isoform 2 (UniProt P49757) | – | – | – | -0.207 | – |
| MYLK (UniProt Q15746) | -0.038 | -0.161 | -0.008 | – | 0.123 |
| MTFP1 (UniProt Q9UDX5) | 0.005 | -0.058 | 0.03 | 0.079 | -0.222 |
| MYO10 (UniProt Q9HD67) | -0.122 | 0.104 | 0.165 | – | 0.024 |
| NDUFAF5 (UniProt Q5TEU4) | 0.078 | 0.016 | 0.026 | -0.174 | 0.004 |
| MT-ATP8 (UniProt P03928) | -0.057 | 0.052 | 0.082 | – | 0.104 |
| MYH11 isoform 2 (UniProt P35749) | 0.037 | -0.021 | 0.004 | -0.065 | 0.025 |
| NCAPD3 (UniProt P42695) | 0.028 | -0.007 | 0.046 | -0.005 | 0.016 |
| OCRL (UniProt Q01968) | 0.018 | 0.056 | 0.003 | 0.013 | -0.017 |
| MSH2 (UniProt P43246) | 0.018 | -0.006 | 0.028 | 0.001 | 0.065 |
| NIT2 (UniProt Q9NQR4) | -0.033 | 0.017 | 0.027 | -0.007 | 0.058 |
| NAT1 (UniProt P18440) | 0.049 | -0.021 | 0.012 | 0.015 | 0.011 |
| ORC3 isoform 2 (UniProt Q9UBD5) | 0.005 | -0.031 | 0.014 | 0.021 | 0.047 |
| ORC3 (UniProt Q9UBD5) | – | – | – | – | -0.276 |
